# An excerpt weighted towards active compounds, which were near 14% of everything screened.
# NS1 function inh – influenza NS1 inhibition. Potency, µM (highest dose often 46.1 µM), for inactives: at the highest dose activity, positive = more growth. actives 0.4% (n = 270,000). AID 2326; calls by dose curve; further: potency means the concentration at half of the fitted maximal effect; actives are rising curves; nearly all actives have a fitted effect of over 50% in size
#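 In this qHTS, NS1 from influenza A is expressed in budding yeast, where it slows growth. Cells are switched from glucose to 2% galactose medium (pH 6.0, -URA), treated with compound, and growth recovery is read at OD600.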
# Giardia FBPA inh – blocks Giardia fructose-bisphosphate aldolase activity; purified Giardia FBPA; Potency, µM (doses to about 59.6 µM), inactives show at the top dose activity, negative = inhibition, usual class: inhibitors; actives 0.71% (n = 290,000); AID 2451; further: potency means the concentration at half of the fitted maximal effect; on the % scale 0 is the no-effect control and ±100 the full control effect; nearly all actives have a fitted effect of over 55% in size
# Target sequence (A8B2U2 whole entry, looked up): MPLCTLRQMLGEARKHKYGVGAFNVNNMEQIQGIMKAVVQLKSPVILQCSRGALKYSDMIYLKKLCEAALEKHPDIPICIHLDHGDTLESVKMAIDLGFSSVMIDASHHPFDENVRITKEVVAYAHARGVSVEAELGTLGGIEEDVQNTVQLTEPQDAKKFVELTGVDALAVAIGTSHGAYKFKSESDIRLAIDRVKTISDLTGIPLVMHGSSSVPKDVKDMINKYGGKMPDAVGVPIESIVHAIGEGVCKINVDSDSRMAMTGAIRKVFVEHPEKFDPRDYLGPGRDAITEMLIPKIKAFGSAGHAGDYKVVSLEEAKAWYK
#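 40 nM FBPA preincubated 10 min at RT with compound (up to 57.5 uM final), then substrate plus GAPDH/TPI/NAD/arsenate coupling and diaphorase/resazurin added. Fluorescence read after 20 min at RT, 525/598 nm.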
# Cycloheximide cs – counter-screen hit for Shiga toxin inhibitors, cycloheximide. cell reporter, cycloheximide protein synthesis inhibition counterscreen. max response, %. actives 12% (n = 300,000). AID 2314; in the data active means max response mostly above about 13%, no sharp cut-off; inactive means mostly below about 14%; further: read at 38.3 µM for the half of the compounds with a filed dose; 0% is about no effect
# LmPK inhibitor – blocks Leishmania mexicana pyruvate kinase activity; purified LmPK, Kinase-Glo ATP luminescence, 1 h; Q27686; AID 1721; actives 0.37% (n = 290,000); Potency, µM (titrated, usually from 57.5 µM), without a hit: at the top dose activity change, negative = inhibition, actives largely listed as inhibitors; further: potency means the concentration at half of the fitted maximal effect; on the % scale 0 is the no-effect control and ±100 the full control effect
#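 In 50 mM imidazole pH 7.2 with 7 mM MgCl2, LmPK (0.1 nM) turned over PEP (0.5 mM) and ADP (0.1 mM) for 1 h at room temperature. Luciferase read-out of ATP.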
# Shiga toxin inh – Shiga toxin inhibition | actives 9.2% (n = 290,000) | Vero cells, Shiga toxin protein synthesis inhibition reporter | AID 2315 | inhibition, % at 38.7 µM; in the data active means inhibition mostly above about 28%, no sharp cut-off; inactive means mostly below about 43%; further: 0% is about no effect
# * marks the source's active call; other numbers are inactive results; ? = inconclusive; · = no result shown; + = active, no number; ! = not active in a repeat; [ ] = remark or other dose. Unless noted, the call rests on the fitted dose curve; in most records, active means well fitted curve in the direction sought with a large enough effect; inconclusive means small, poorly fitted or top-dose-only effect, or another doubt; inactive means no such curve, though single readings can be large; an effect the other way counts as inactive or inconclusive.
SMILES,NS1 function inh,Giardia FBPA inh,Cycloheximide cs,LmPK inhibitor,Shiga toxin inh
Cc1cccc(NC(=S)Nc2cccc(C(F)(F)F)c2)n1,10%,5%,-2,-1%,-4
CCCOc1ccc(CSc2n[nH]c(C)n2)cc1,-64%,0%,32*,?,55*
CCOc1ccc(C(=O)NCCn2cc(SCC(=O)Nc3cc(C)on3)c3ccccc32)cc1,-25%,2%,15*,6%,18
CCN(CC)c1ccc(C(=O)OCC(=O)Nc2ccccc2-c2ccccc2)cc1,?,-3%,-1,-4%,7
COc1ccc2c(c1)C(=O)[C@@H](OC(=O)NS(=O)(=O)c1ccc(F)cc1)[C@H](c1ccc(OC)c(Br)c1)O2,·,1%,·,·,·
Cc1cc(C)n(Cc2ccc(Cl)cc2Cl)c(=O)c1S(=O)(=O)c1ccccc1,2%,-30%,11*,0%,8
COc1cccc(NC(=O)c2cccc(C(=O)Nc3cccc(OC)c3)n2)c1,9%,·,4,-1%,-3
COCCN=c1scc(-c2cccs2)n1/N=C(\C)c1ccco1,·,-8%,83*,3%,124*
COc1cc(OC)c(OC)cc1/C=N/Nc1nc2ccccc2[nH]1,-4%,1%,-2,4%,-2
Cc1ccc(C(=O)Oc2cccc(NC(=O)c3ccccc3)c2)cc1C,-16%,0%,16*,0%,7
CCc1ccc(NC(=O)c2cnn(-c3ccccc3)c2C)cc1,0%,4%,63*,-9%,59*
Cc1ccc(N=C2NC(=O)/C(=C\c3ccco3)S2)cc1,-7%,2%,28*,3%,46*
CC(C)/C=N/Nc1nc(-c2ccc(Br)cc2)cs1,20%,-15%,31*,5%,54*
CCCn1c(-c2ccc(F)cc2)nc2c(NCC(C)(C)CN(C)C)nc(C)nc21,·,-1%,·,·,·
CCOC(=O)c1c(C)[nH]c(C)c1S(=O)(=O)N1CCN(c2ccc([N+](=O)[O-])cc2)CC1,0%,-5%,7,1%,2
COc1cccc(-c2nc(-c3ccccc3)no2)c1,-63%,2%,37*,-10%,63*
O=[N+]([O-])c1ccc2c(c1N1CCCCC1)=NC1(CCCCC1)[N+]=2[O-],5%,?,2,?,2
O=c1c(O)c(-c2ccc(O)c(O)c2)oc2c(OC3OC(CO)C(O)C(O)C3O)c(O)cc(O)c12 (centres undefined),·,-25%,·,·,·
Cc1c(C)c2ccc(OCc3ccc(C(=O)O)o3)c(C)c2oc1=O,1%,14%,32*,14%,58*
C[C@@H](C(=O)Nc1ccc2ccccc2c1)[C@H]1C[C@]1(C)[C@H](NC(=O)Oc1ccc(F)cc1)c1ccccc1,·,2%,·,·,·
CC(C)CCNC(=O)c1ccc(-c2ccccc2)cc1,-9%,0%,36*,-2%,84*
Cn1cnc([N+](=O)[O-])c1Sc1ncnc2nc[nH]c12,3%,2%,0,-6%,0
CC12C=C(/C=C/c3ccccc3)C(C)(C1)C(c1ccccc1)CC2=O (centres undefined),·,-3%[12.9 µM],·,·,·
COc1ccc(/C=N/OCC(=O)N2CCCC2)c(OC)c1,·,0%,17*,1%,30
Cc1cc(=O)nc2c3ccccc3n(CC(=O)NCCC3=CCCCC3)n12,-27%,·,40*,3%,115
SMILES,NS1 function inh,Giardia FBPA inh,Cycloheximide cs,LmPK inhibitor,Shiga toxin inh
O=C(COC(=O)C1=COCCO1)Nc1ccc(OC(F)F)cc1,·,-2%,38*,-1%,53*
COc1ccc(C(=O)/C(=C\c2sccc2C)c2nc3ccccc3o2)cc1,-11%,9%,19*,1%,49
CC(C)NC[C@H](O)c1ccc(O)c(O)c1,0%,10µM*!,·,·,·
Cc1cccc(NC(=O)c2ccc3nccnc3c2)n1,-15%,·,49*,-13%,46*
Cn1ccc(C(=O)NC(=S)Nc2ccc([N+](=O)[O-])cc2O)n1,-10%,·,28*,-14%,34
CC(=O)Nc1ccc(C(=O)Nc2nc(-c3ccccn3)cs2)cc1,14%,?,19,-3%,40
NC(=O)c1cc2ccccc2oc1=NCc1ccccc1,-48%,0%,17,-1%,44
Nc1nc2c(ncn2[C@@H]2O[C@H](CO)[C@@H](O)[C@H]2O)c(=O)[nH]1,·,9%,·,·,·
O=C(NCc1ccccc1C(F)(F)F)C12CN(Cc3ccccc3)CC1C(c1ccc([N+](=O)[O-])cc1)=NO2 (centres undefined),?,7%,18*,1%,41
Oc1csc(Cc2nc(-c3ccc(Br)cc3)cs2)n1,·,-5%,38*,-1%,130*
CCOc1ccc(NC(=S)Nc2ccc3nsnc3c2)cc1,3%,?,33*,0%,57*
O=C(Nc1nc(-c2ccccc2)cs1)C1COc2ccccc2O1 (centres undefined),-9%,-1%,8,1%,60
CCCc1cc(C(=O)Nc2ccc(C(C)=O)cc2)no1,?,-4%,42*,4%,82*
O=C(/C=C/c1cccs1)NCc1ccc2c(c1)OCO2,4%,-2%,37*,-7%,34*
O=C(NC1CC1)C1CCN(C2CCN(C(=O)c3c(F)cccc3Cl)CC2)CC1,-1%,-11%,-4,1%,-13
Cc1noc(C)c1-c1ccc2ncnc(N3CCC(C(=O)O)CC3)c2c1,·,4%,·,·,·
CCCC(C)C(=O)Nc1nnc(CCc2ccccc2)s1 (centres undefined),1%,8%,2,1%,-6
CN(C)CCNc1oc(-c2ccccc2F)nc1C#N,-6%,-1%,-3,0%,-4
COCCC(=O)N1CCC(Oc2ccc(C(=O)NCc3cccc(C)n3)cc2)CC1,9%,·,-2,-2%,-16
CCOC(=O)c1nc(C)sc1-c1ccnn1S(=O)(=O)c1ccc(Cl)cc1Cl,-4%,-29%,29*,5%,36
CC(=O)c1ccc(NC(=O)C2(c3ccccc3)CC2(Cl)Cl)cc1 (centres undefined),-10%,-11%,40*,0%,88*
Cc1cccc(CNc2cc(-c3ccc(C(=O)N(C)C)cc3)ncn2)c1,·,-6%,·,·,·
CCN(Cc1ccncc1)C(=O)c1cc(COc2ccc(C)c(C)c2)on1,-52%,·,3,-4%,17
CCc1nc2ccc(C(=O)N3CCN(c4ccccc4F)CC3)cc2nc1CC,7%,·,-1,0%,-1
O=P(O)(O)O[C@@H]1[C@H](O)[C@H](O)[C@@H](OP(=O)(O)O)[C@H](OP(=O)(O)O)[C@H]1O,·,11%,1,·,-4
COc1ccc(Cl)cc1NC(=O)Nc1ccccc1SC,·,-5%,8,-1%,24
O=C(OCn1ncc(Br)c(Br)c1=O)c1c(F)cccc1F,-135%,-3%,17*,-2%,3
CC(C)CC(NC(=O)c1ccco1)C(=O)Nc1ccc2c(c1)OCCO2 (centres undefined),-8%,-1%,72*,9%,84*
COc1ccc(/C=C/C(=O)NC(C)C)cc1Br,-6%,2%,13*,2%,4

# Assay outcomes as filed in PubChem.
